Assay outcomes from PubChem BioAssay.
Hits are enriched below; roughly 27% of the tested compounds scored in any of these assays.
CYP2C19 act: cytochrome P450 2C19 (human) activation; P33261; activation factor at 5 µM; 96,000 tested, under 10 active; AID 1025; recombinant CYP2C19, luciferin-H EGE luminescence; hits give high values; 0 = fully inhibited enzyme, 1 = untreated enzyme;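 active = activation factor of at least 2 at 5 µM in the primary screen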;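 also: 0 = wells with 2.5 mM tranylcypromine and 1 = vehicle-only wells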
Target sequence (P33261 whole entry, looked up): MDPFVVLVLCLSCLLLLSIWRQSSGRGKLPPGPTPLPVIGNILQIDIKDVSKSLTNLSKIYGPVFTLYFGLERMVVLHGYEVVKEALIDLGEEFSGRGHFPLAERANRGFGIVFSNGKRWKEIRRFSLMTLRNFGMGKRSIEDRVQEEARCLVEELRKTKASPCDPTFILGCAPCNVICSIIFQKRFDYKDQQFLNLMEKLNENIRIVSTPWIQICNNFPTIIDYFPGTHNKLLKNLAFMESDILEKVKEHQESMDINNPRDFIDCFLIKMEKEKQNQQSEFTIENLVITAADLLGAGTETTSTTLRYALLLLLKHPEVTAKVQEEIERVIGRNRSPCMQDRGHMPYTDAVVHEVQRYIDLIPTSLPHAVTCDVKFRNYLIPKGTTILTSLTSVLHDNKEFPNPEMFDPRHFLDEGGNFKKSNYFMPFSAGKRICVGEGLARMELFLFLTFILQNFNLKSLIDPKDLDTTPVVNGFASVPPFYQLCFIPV
CYP2C19 inhib: blocks human cytochrome P450 2C19; P33261; CYP2C19 Supersomes, luciferin-H EGE luminescence, 30 min; inhibition, % at 5 µM; AID 778; actives 21% (n = 96,000);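 active = CYP2C19 inhibition above a set limit at 5 µM in the primary screen, cut at about 50% in these data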;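 also: plate controls were negative control wells for no effect and 2.5 mM tranylcypromine positive control for full effect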
CYP2C9 inh: inhibitors of human CYP2C9; actives 20% (n = 96,000); CYP2C9 Supersomes, luciferin-H conversion, luminescence; inhibition, % at 5 µM; P11712; AID 777;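 active = blocking of liver enzyme CYP2C9 beyond about 50% at 5 µM, limit read from the data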
CYP2C9 activ: increases human cytochrome P450 2C9 activity. recombinant CYP2C9, luciferin-H conversion, luminescence; hits give high values; factor 1 = untreated enzyme, 0 = blocked. activation factor at 5 µM. actives 1.4% (n = 96,000). P11712;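 active = activation factor of 2 or more for CYP2C9 at a 5 µM dose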;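 also: 0 = sulfaphenazole-blocked wells and 1 = vehicle-only wells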
EphB4 ephrin blk: blocks human EphB4 binding to ephrin-B2; EphB4 LBD / TNYL-RAW-Alexa532 peptide, fluorescence polarization; inhibition, % at 7 µM; actives 0.15% (n = 97,000);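 active = inhibition above the screen-wide mean inhibition plus 3 SD, cut at about 15% in these data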;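 also: 0% = DMSO wells and 100% = excess unlabeled TNYL-RAW peptide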
* marks the source's active call; other numbers are inactive results; x = no result given.

SMILES | CYP2C19 act | CYP2C19 inhib | CYP2C9 inh | CYP2C9 activ | EphB4 ephrin blk
COC(=O)COc1ccc(Oc2cc(C)nc(SC)n2)nn1 | 1 | -1 | -4 | 1 | 8
CC(=O)c1cccc(NC(=O)N2C3CCC2CC(O)(c2cccnc2)C3)c1 (stereo not drawn) | 0.7 | 30 | 28 | 0.7 | 4
Cc1[nH]nc2c1/C(=N\O)CC(C)(C)C2 | 0.5 | 51* | 26 | 0.7 | 5
COCCNC(=O)CSc1nc2ccc(N3CCOCC3)cc2c(=O)n1Cc1ccc(OC)cc1 | 0.5 | 49 | 84* | 0.2 | 5
CCOc1ccc(N2C(=O)c3cccnc3C2Nc2ccc(Cl)cc2)cc1 (stereo not drawn) | 0.5 | 46 | 27 | 0.7 | 0
N#Cc1cc(N)ccc1Sc1ccc(Cl)cc1 | 0.5 | 50 | -87 | 1.9 | 1
O=C(O)C(=O)/C(=C\c1ccccc1)c1ccc2ccccc2n1 | 0.9 | 15 | 17 | 0.8 | 0
Cc1cccc(N2CCN(C(=O)C3CCCCC3)CC2)c1C | 0.9 | 7 | -71 | 1.7 | -4
Cc1ccc(S(=O)(=O)N/N=C/c2ccc(OS(=O)(=O)c3ccc(C)c([N+](=O)[O-])c3)cc2)cc1 | 0.8 | 21 | 91* | 0.1 | -1
O=C(CSc1nc2ccccc2nc1SCC(=O)N1CCOCC1)N1CCOCC1 | 1.1 | -14 | 11 | 0.9 | -4
CCOC(=O)NC1(NC(C)C)Oc2ccccc2O1 | 0.7 | 31 | 12 | 0.9 | -2
CCOC(=O)CSc1nc2ccc(N3CCOCC3)cc2c(=O)n1Cc1ccc2c(c1)OCO2 | 0.2 | 81* | 75* | 0.3 | x
CCCNc1cc(C)oc(=O)c1C(=O)CCC | 0.8 | 25 | -100 | 2* | -7
COC(=O)c1sc(N)c(C(=O)OC)c1CSc1nc2sc3c(c2c(=O)n1C)CCC3 | x | x | x | x | 1
CNc1nc(SCc2ccccc2Cl)nc2c1CCCC2 | 0 | 98* | 90* | 0.1 | 3
O=C(CSc1nnc2ccccn12)NCc1cccs1 | 0.8 | 16 | 7 | 0.9 | x
O=C(CCN1C(=O)COc2ccccc21)NCc1cccs1 | 0.2 | 84* | -10 | 1.1 | -7
COC(=O)C1CN(S(=O)(=O)c2ccccc2)CCN1S(=O)(=O)c1ccccc1 (stereo not drawn) | 0 | 98* | 74* | 0.3 | 5
Cc1ccc(NC(=O)NNC(=O)Cn2nc(-c3ccccc3)c(-c3ccccc3)c(C#N)c2=O)cc1 | 0.8 | 24 | 57* | 0.4 | 3
CCOC(=O)CSc1nc2cc(C(=O)OC)ccc2c(=O)n1CCN1CCOCC1 | 0.3 | 69* | 12 | 0.9 | 3
COC(=O)[C@@H](NC(=O)N1CCN(c2cccc(C(F)(F)F)c2)CC1)C(C)C | 0.5 | 53* | -58 | 1.6 | -7
CCCCSCCCNC(=O)CS(=O)Cc1nc(-c2cccc(C)c2)oc1C (stereo not drawn) | 0.2 | 85* | 78* | 0.2 | 4
COCCN1C=C(C(=O)OC)C(c2cc3c(cc2Br)OCO3)C(C(=O)OC)=C1 | 0.5 | 46 | 27 | 0.7 | -6
O=C(CSc1nnc(CNC(=O)c2c(F)cccc2Cl)o1)Nc1ccccc1 | 1 | 2 | 2 | 1 | -6
OCCNc1nc(SCc2ccccc2)nc2sc3c(c12)CCC3 | 0.5 | 47 | 68* | 0.3 | -1
SMILES | CYP2C19 act | CYP2C19 inhib | CYP2C9 inh | CYP2C9 activ | EphB4 ephrin blk
CCC1(C(=O)O)NC(c2cccc(OC)c2O)C2C(=O)N(c3ccccc3)C(=O)C21 (stereo not drawn) | 1.2 | -16 | 4 | 1 | x
CCn1c(SCC(=O)c2ccc(Cl)cc2)nnc1-c1cccs1 | 0.3 | 70* | 25 | 0.8 | -7
O=C(NCc1ccc2c(c1)OCO2)Oc1ccccc1 | 0.3 | 74* | 13 | 0.9 | 0
FC(F)(F)c1nc(N2CCCC2)ncc1-c1nnnn1-c1ccc(Cl)cc1 | 0.1 | 90* | 39 | 0.6 | -2
NS(=O)(=O)c1ccc(CNC(=O)C23CC4CC(CC(C4)C2)C3)cc1 | 1 | 3 | 0 | 1 | -5
COc1ccc(OCCCC(=O)N2CCCc3ccccc32)cc1 | 0 | 98* | 83* | 0.2 | -2
CC(Oc1ccc(Cl)cc1Cl)C(=O)Nc1ccc(S(=O)(=O)Nc2cnc3ccccc3n2)cc1 (stereo not drawn) | 0.9 | 14 | 100* | 0 | -4
O=C(CSc1ncn[nH]1)Nc1ccc(Br)cc1F | 0.2 | 82* | 6 | 0.9 | 2
CCOc1cccc(N(C(=O)Cc2cccs2)C(C(=O)NC2CCCCC2)c2cccn2C)c1 (stereo not drawn) | x | x | x | x | 4
COCCN1Cc2cccc(C(=O)NCc3cccnc3)c2C1=O | 0.2 | 78* | 8 | 0.9 | -6
Cc1cc(C)cc(N(C(C)C(=O)N2CCCCC2)S(C)(=O)=O)c1 (stereo not drawn) | 1.1 | -5 | -31 | 1.3 | x
Cc1cc(C(=O)NCCC2=CCCCC2)c(C)o1 | 0.4 | 61* | 27 | 0.7 | -2
Cc1ccc(-c2csc(N3N=C(c4ccccc4)/C(=C\c4ccc(N(C)C)cc4)C3=O)n2)cc1 | 1 | 5 | 14 | 0.9 | -4
COC(=O)c1[nH]c2ccc(C)cc2c1NS(=O)(=O)c1ccc(F)c(C)c1 | 0.2 | 76* | 52* | 0.5 | 2
COc1ccccc1OC(C)C(=O)Nc1nc(-c2ccc(S(=O)(=O)N3CCOCC3)cc2)cs1 (stereo not drawn) | 0.6 | 37 | 93* | 0.1 | -1
COC(=O)c1sccc1NC(=O)CSc1ccccc1NS(=O)(=O)c1ccc(Cl)cc1 | 0.4 | 59* | 84* | 0.2 | 5
C=CCn1c(N)cc(=O)nc1SCC(=O)NC(C)c1ccccc1 (stereo not drawn) | 0.5 | 52* | -16 | 1.2 | -5
C/C(=C\C(=O)C(F)(F)F)Nc1ccc(C(F)(F)F)cc1 | 1 | 4 | 2 | 1 | 6
CCOC(=O)CC1Sc2ccccc2NC1=O (stereo not drawn) | 0.6 | 38 | -14 | 1.1 | 8
O=C(OCc1c(Cl)cccc1Cl)c1cnccn1 | 1.1 | -9 | -10 | 1.1 | -6
O=C(C1CC1)N1CCc2cc(Br)cc(S(=O)(=O)NCc3ccco3)c21 | 0.8 | 15 | -2 | 1 | x
Cc1ccc(-c2nnc3sc(-c4ccncc4)nn23)cc1 | 0.7 | 33 | 4 | 1 | 1
CCC(Oc1ccccc1)C(=O)N1CCN(C(=O)C(CC)Oc2ccccc2)CC1 (stereo not drawn) | 0.6 | 42 | 84* | 0.2 | 0
CCOc1ccc(Cn2nnc(C(=O)NCCc3ccc(Cl)cc3)c2N)cc1 | 0.6 | 38 | 27 | 0.7 | 7
O=C(/C=N/O)NCCCN1CCCCCC1 | 1 | -1 | -6 | 1.1 | 5
NC(=O)NC(=O)CSc1nnc(-c2ccco2)n1Cc1ccccc1 | 1 | 0 | 6 | 0.9 | -2
CCn1c(SCC(=O)NCc2ccccc2)nnc1-c1ccccc1O | 0.4 | 57* | 52* | 0.5 | 0
O=C(CCC(=O)N(CC(=O)NC1CCCCC1)Cc1ccco1)Nc1nccs1 | 0.9 | 13 | 14 | 0.9 | 0
COC(=O)c1cc(-c2c(C)nn(-c3ccccc3)c2C)n[nH]1 | 1.1 | -5 | -5 | 1 | -49
